# Hits are enriched below; roughly 2.4% of the tested compounds scored in any of these assays.
# AmpC nodet inh: inhibitors of E. coli AmpC beta-lactamase without detergent | P00811 | AmpC nitrocefin hydrolysis, absorbance 480 nm, no detergent | Potency, µM (series often up to 28.7 µM), without a hit: at the top dose activity change, negative = inhibition | 1.8% of 71,000 active; also: % of control where 0% means no effect
# Target sequence (P00811 whole entry, looked up): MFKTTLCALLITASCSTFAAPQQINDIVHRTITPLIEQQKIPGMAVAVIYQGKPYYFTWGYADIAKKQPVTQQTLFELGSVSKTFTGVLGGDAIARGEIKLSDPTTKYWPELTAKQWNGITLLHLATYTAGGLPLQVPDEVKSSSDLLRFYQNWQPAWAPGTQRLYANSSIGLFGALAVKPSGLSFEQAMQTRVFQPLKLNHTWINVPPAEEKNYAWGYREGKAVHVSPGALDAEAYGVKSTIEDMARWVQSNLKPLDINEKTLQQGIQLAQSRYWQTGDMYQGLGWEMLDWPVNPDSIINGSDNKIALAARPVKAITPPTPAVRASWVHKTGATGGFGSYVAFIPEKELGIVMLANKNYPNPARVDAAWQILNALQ
#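 Enzyme, pH 7.0 phosphate. Compound titrations were pre-incubated with AmpC for 15 min at room temperature before nitrocefin (stock 800 uM) addition; product formation was recorded at 480 nm every 20 s for 4 min.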
# Prx2 Sm inh: blocks S. mansoni peroxiredoxin 2 enzymatic activity. 0.07% of 65,000 active. S. mansoni Prx2 activity coupled to TGR/GSH (TGR is thioredoxin glutathione reductase), NADPH fluorescence loss, qHTS. Potency, µM
#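 Activity is read as the drop in NADPH fluorescence (365/450 nm), recorded every 30 sec for 8 min after H2O2 addition. Prx2 is coupled to TGR-driven NADPH oxidation through glutathione, in phosphate buffer pH 7.4.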
# LT uptake inh: inhibitors of anthrax lethal toxin internalization; Potency, µM (titrated, usually from 40 µM), for the others: top-dose activity change, negative = inhibition, actives largely listed as inhibitors; AID 912; Cells, anthrax lethal toxin internalization, FRET ratio (460/530); 0.67% of 70,000 active; also: % is scaled to controls: 0 for no effect and ±100 for the full control effect; nearly all actives have a fitted effect of over 50% in size
# AmpC det inh: AmpC beta-lactamase inhibition, detergent assay; P00811; Potency, µM (top dose mostly 28.7 µM), inactives show at the highest dose activity change, negative = inhibition; purified AmpC, nitrocefin hydrolysis with detergent; 0.09% of 71,000 active; active = well fitted curve in the direction sought with a large enough effect; inconclusive = small, poorly fitted or top-dose-only effect; also: % is scaled to controls: 0 for no effect and ±100 for the full control effect
#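 E. coli AmpC (5.3 nM) in 20 mM phosphate pH 7.0 with 0.01% Triton X-100, preincubated 15 min RT with compound; nitrocefin (2 uL of 800 uM stock) hydrolysis followed by 480 nm absorbance every 20 s over 4 min.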
# Starred values were filed as active, the others as inactive; ? = inconclusive; / = no result shown; ! = not confirmed by another sample; [ ] = another dose, or the depositor's remark. Unless noted, calls follow the shape of the full dose curve. Potency is read from the fitted curve at half-maximal effect.
SMILES,AmpC nodet inh,Prx2 Sm inh,LT uptake inh,AmpC det inh
Cc1c(C(=O)Nc2ccc3c(c2)OCCO3)sc2nc(-c3ccccc3)cn12,55%,>57,10µM*,-8%
CCCCC/C=C\C/C=C\C/C=C\C/C=C\CCCC(=O)Nc1ccc(O)cc1,10µM*,>57,?,-10%
COc1cc2c(cc1O)CC[C@@H]1[C@@H]2CC[C@@]2(C)[C@H](O)CC[C@H]12,13%,>57,-11%,-1%
O=c1c(-c2ccc3c(c2)OCCO3)coc2c(CN3CCOCC3)c(O)ccc12,4%,>57,-18%,12%
COc1ccc(C(c2c(O)ccc3ccccc23)N2CCOCC2)c(OC)c1 (stereo unspecified),77%,>57,6.3µM*,12%
CO/N=C(\C(=O)N[C@@H]1C(=O)N2C(C(=O)O)=C(CSc3nc(=O)c(O)nn3C)CS[C@@H]12)c1csc(N)n1,13µM*,>57,1%,13µM*
CN[C@@H]1[C@H](O)[C@H](NC)[C@@H]2O[C@]3(O)C(=O)C[C@@H](C)O[C@H]3O[C@@H]2[C@H]1O,4%,>57,-7%,-3%
COc1ccc(C2CC(c3cccc(C)c3)n3ncnc3N2)cc1 (stereo unspecified),4µM*[single pt active],>57,-2%,15%
CCN1CCN(C(=O)C(NS(=O)(=O)c2ccc3nc(C)sc3c2)C(C)C)CC1 (stereo unspecified),13%,>57,0%,9%
CO[C@]1(NC(=O)CSCC#N)C(=O)N2C(C(=O)O)=C(CSc3nnnn3C)CS[C@H]21,7.9µM*![single pt active],>57,?,?
CN1CCN(CCCNC(=O)c2cc3c(-c4ccc(Cl)cc4)nn(C)c3s2)CC1,170%,>57,6.3µM*,17%
Cc1cc(=O)oc2cc(OCC#N)ccc12,4µM*[single pt active],>57,-5%,9%
CCCSc1nc(C)c(-c2csc(C(C#N)=C3CCCC3)n2)cc1C#N,13µM*,>57,-12%,0%
CC(=O)OC1=CC2=CC[C@H]3[C@H]4CCC(=O)[C@@]4(C)CC(=O)[C@]3(S)[C@]2(C)CC1,14%[5.75 µM],>57,-2%[8 µM],-1%[5.75 µM]
COc1ccc(C2CC(c3c(Cl)cccc3Cl)n3nc(N)nc3N2)cc1 (stereo unspecified),4µM*[single pt active],>57,?,7%
COc1ccc2[nH]cc(CCNc3ncncc3-c3ccccc3C)c2c1,11%,>57,10µM*,-4%
N=C(c1ccc2ccccc2c1)c1ccccc1Cc1ccccc1,-6%[5.75 µM],>57,?,-2%[5.75 µM]
CCCCOc1ccc(-c2c(C#N)c(N)nc(SCC(N)=O)c2C#N)cc1,20µM*[single pt active],>57,?,6%
CC(=O)Nc1cccc(NC(=O)CSc2nnnn2Cc2ccccc2)c1,-6%,>57,-12%,-1%
COc1ccccc1CN1CCC2(CC1)CCN(S(=O)(=O)c1ccccc1)CC2,17%,>57,4%,-3%
COc1ccc(Nc2ncnc3c2cnn3-c2ccccc2)cc1OC,25%,>57,?,6%
O=C(N1CCOCC1)N1CCN(c2ccccc2F)CC1,4µM*[single pt active],>57,-9%,12%
CCN(CC)CCCN1C(=O)C(O)=C(C(C)=O)C1c1ccc(OC)cc1OC (stereo unspecified),4µM*[single pt active],>57,-3%,12%
CN1CC=C(c2c[nH]c3ccccc23)CC1,4µM*[single pt active],>57,-13%,11%
COc1ccc(OC)c(C2=NOC(C(=O)Nc3cc(C)nn3-c3ccccc3)C2)c1 (stereo unspecified),4µM*[single pt active],>57,-12%,11%
SMILES,AmpC nodet inh,Prx2 Sm inh,LT uptake inh,AmpC det inh
Cc1sc2nc3ccc(N4CCCC4)nn3c(=O)c2c1C,4µM*[single pt active],>57,-14%,18%
Cn1c(NC(=O)c2cccc(Cn3cc(Cl)cn3)c2)nc2ccccc21,-4%,>57,9%,-2%
CC(C)(C)c1ccc(S(=O)(=O)/C=C\C#N)cc1,1%,>57,?,-6%
COc1cccc2cc3c(=O)n(-c4ccccc4)nc-3oc12,3.2µM*[single pt active],>57,7%,11%
c1ccc2cc(NCNc3ccc4ccccc4c3)ccc2c1,-15%[5.75 µM],>57,-12%[8 µM],11%[5.75 µM]
CN(CCC(=O)O)S(=O)(=O)c1ccccc1,-6%[5.75 µM],>57,-1%[8 µM],2%[5.75 µM]
C[C@@H]1O[C@@H](O[C@H]2C[C@@H](O)[C@]3(CO)[C@@H]4[C@@H](O)C[C@]5(C)[C@H]([C@@H]6COC(=O)C6)CC[C@@]5(O)[C@H]4CC[C@@]3(O)C2)[C@H](O)[C@H](O)[C@@H]1O,7%,>26,?,2%
Cn1nc(C(=O)NCCN2CCOCC2)c2ccccc2c1=O,-6%,>57,-14%,-1%
O=C(COC(=O)c1ccc(Br)o1)Nc1nc2ccccc2s1,5µM*,/,0%,1%
COc1ccc2c(c1)[C@]1(C)CCC[C@](C)(CO)[C@@H]1CC2,21%,>57,-12%,1%
N#Cc1ccc(NC(=O)Nc2ccc(Cl)cc2)cc1,?,>57,4µM*,13%
O=C1CCc2cc(S(=O)(=O)NC(C(=O)NCc3cccnc3)c3ccccc3)ccc2N1 (stereo unspecified),4µM*[single pt active],>57,1%,12%
CN(C)c1ccc(-c2nccc(NCCN3CCOCC3)n2)cc1,48%,>57,12%,8%
COCCCNC(=O)c1ccc(Cn2c(=O)[nH]c3ccccc3c2=O)cc1,4µM*[single pt active],>57,?,14%
Cc1nn(-c2ccccn2)c(C)c1Oc1ccccc1O,1%,>57,3%,-1%
N#Cc1nc(-c2ccc(F)cc2)oc1NCc1cccc2c1OCO2,-22%,>57,?,8%
Cc1cc(NC(=O)CSc2nc(C(C)C)nc3sc(C)c(C)c23)no1,10%,>57,-3%,-1%
COc1ccc(CN2C(=O)c3ccccc3C2C(=O)NCc2cccnc2)c(OC)c1 (stereo unspecified),21%,>57,3%,-5%
CC(C)=CCc1c2c(c3occ(-c4ccc(O)c(O)c4)c(=O)c3c1O)C=CC(C)(C)O2,4µM*[single pt active],>57,?,-3%[5.75 µM]
O=C(Nc1nc(-c2ccc(Cl)s2)cs1)c1cccs1,?,>57,?,4%
c1ccc(C2=Nn3c(nnc3-c3cc(-c4ccccc4)n[nH]3)SC2)cc1,38%,>57,13µM*,3%
CCC(NC(=O)OC(C)(C)C)C(=O)Oc1ccc2c3c(c(=O)oc2c1)CCC3 (stereo unspecified),44%,55*,/,-2%
Cn1c(Cn2c(=O)sc3ccccc32)nnc1SCC(=O)N1CCCc2ccccc21,4µM*[single pt active],>57,-9%,13%
C[C@@H]1[C@H]2C=C[C@@H]1[C@@H](c1c3ccc(=O)c(O)c-3oc3c(O)c(O)ccc13)[C@@H]2C(=O)O,2.5µM*,>57,?,2µM*
